Assay outcomes (PubChem BioAssay)
NOD2-RIPK2 inh = blocks binding of human NOD2 to RIPK2 | O43353 | CHO BLA complementation NOD2-RIPK2, CCF4 ratio | inhibition, % at 4.98 µM | 0.38% of 360,000 active; in the data active = inhibition above about 21%
PRMT1 FP inh = PRMT1 (human) inhibition, primary screen. 1.3% of 370,000 active. recombinant PRMT1, activity-based probe fluorescence polarization. inhibition, % at 2.79 µM;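 active = inhibition above about 21% made by adding two undisclosed values, limit read from the data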
TLR4 MyD88 comp = blocks binding of human TLR4 to MyD88; 0.18% of 200,000 active; HeLa CL3-4 TLR4/MyD88 BLA complementation, FRET ratio; inhibition, % at 8.4 µM; O00206+Q99836; AID 861; in the data active = inhibition above about 25%
ABHD5-PLIN5 inh = blocks binding of human ABHD5 to perilipin-5 | inhibition, % at 4 µM | Split G. princeps luciferase complementation, luminescence, 4 h | AID 602281 | 0.78% of 360,000 active | Q00G26+Q8WTS1;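 active = inhibition above the mean inhibition across every tested compound plus 3 SD, cut at about 22% in these data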
TLR9-MyD88 inh = blocks human TLR9 binding to MyD88 | Q9NR96+Q99836 | CHO BLA complementation TLR9-MyD88, CCF4 FRET ratio | inhibition, % at 4.98 µM | 0.21% of 340,000 active;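 active = inhibition above the mean over all tested compounds plus 3 SD, cut at about 21% in these data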
Target sequence (Q99836 whole entry, looked up): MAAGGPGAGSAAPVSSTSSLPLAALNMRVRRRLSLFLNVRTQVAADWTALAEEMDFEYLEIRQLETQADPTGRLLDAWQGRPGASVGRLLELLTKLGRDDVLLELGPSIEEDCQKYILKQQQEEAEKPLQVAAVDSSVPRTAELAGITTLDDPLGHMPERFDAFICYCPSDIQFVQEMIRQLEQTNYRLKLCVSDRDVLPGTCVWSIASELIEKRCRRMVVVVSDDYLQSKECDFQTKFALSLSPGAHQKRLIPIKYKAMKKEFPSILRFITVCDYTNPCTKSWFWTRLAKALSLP
Target sequence (Q9NR96 whole entry, looked up): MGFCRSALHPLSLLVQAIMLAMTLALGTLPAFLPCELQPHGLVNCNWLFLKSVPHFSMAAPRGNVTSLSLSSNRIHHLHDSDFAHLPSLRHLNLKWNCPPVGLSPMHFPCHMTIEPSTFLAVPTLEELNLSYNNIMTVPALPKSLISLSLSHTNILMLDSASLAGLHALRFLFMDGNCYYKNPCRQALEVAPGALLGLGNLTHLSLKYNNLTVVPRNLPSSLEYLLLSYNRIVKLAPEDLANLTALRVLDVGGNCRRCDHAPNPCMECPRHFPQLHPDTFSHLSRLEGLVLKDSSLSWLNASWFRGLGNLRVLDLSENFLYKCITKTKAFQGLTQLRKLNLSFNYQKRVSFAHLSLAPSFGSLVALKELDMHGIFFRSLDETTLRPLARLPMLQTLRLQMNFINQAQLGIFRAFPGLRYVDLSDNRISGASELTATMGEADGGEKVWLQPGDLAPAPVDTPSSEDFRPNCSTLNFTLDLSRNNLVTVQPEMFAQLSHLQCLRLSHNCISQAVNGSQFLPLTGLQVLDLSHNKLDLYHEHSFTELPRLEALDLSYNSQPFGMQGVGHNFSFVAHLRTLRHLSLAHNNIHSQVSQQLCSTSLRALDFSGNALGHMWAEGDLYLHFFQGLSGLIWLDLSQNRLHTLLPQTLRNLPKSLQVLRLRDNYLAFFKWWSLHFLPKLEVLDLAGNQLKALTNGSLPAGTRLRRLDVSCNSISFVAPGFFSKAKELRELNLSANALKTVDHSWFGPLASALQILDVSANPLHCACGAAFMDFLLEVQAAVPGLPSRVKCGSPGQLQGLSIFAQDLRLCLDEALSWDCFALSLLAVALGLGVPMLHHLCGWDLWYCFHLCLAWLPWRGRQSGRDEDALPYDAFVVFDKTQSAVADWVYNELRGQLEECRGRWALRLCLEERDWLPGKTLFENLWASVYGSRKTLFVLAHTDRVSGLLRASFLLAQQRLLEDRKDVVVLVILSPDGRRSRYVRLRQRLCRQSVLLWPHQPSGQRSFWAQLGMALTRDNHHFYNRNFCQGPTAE
rCAG binder = r(CAG) repeat RNA binding; TO-PRO-1 dye displacement fluorescence; inhibition, % at 3 µM; 1.3% of 370,000 active; AID 651821;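 active = inhibition above the plate cutoff, the mean of all test compounds on that plate plus 3 SD, cut at about 35% in these data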;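 note: higher means more dye released from RNA so lower well fluorescence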
NOD2 RIPK2 conf = NOD2-RIPK2 interaction inhibition confirmed. shares compounds with NOD2-RIPK2 inh. CHO cells, NOD2-RIPK2 BLA complementation, CCF4 FRET. inhibition, % at 4.98 µM. 70% of 1,200 active. AID 624370;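 active = mean inhibition across replicates above a set limit taken from the earlier primary screen, cut at about 21% in these data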
BLA counter = hits BLA reporter in NOD2-RIPK2 inhibitor counterscreen. AID 624371. 57% of 1,200 active. CHO BLA reporter, CCF4 FRET ratio. inhibition, % at 4.98 µM. shares compounds with NOD2-RIPK2 inh;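 active = mean inhibition above the low-control mean inhibition plus three low-control SD, cut at about 11% in these data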
A number is an active result; . = inactive; / = not tested or not shown. Shown are actives, neighbours in structure and some others; about 3.3% of the full set was active somewhere.

SMILES	NOD2-RIPK2 inh	PRMT1 FP inh	TLR4 MyD88 comp	ABHD5-PLIN5 inh	TLR9-MyD88 inh	rCAG binder	NOD2 RIPK2 conf	BLA counter
C=CCNC1=C(Cl)C(=O)N(c2cccc(Cl)c2Cl)C1=O	22	.	.	.	.	.	.	.
CN(C)c1ccc(/C=C/C(=O)c2cccnc2)cc1	.	.	/	.	.	.	/	/
CN(C)CCCN(C(=O)c1ccc(S(=O)(=O)N2CCc3ccccc3C2)cc1)c1nc2ccc(F)cc2s1	.	.	/	.	.	.	/	/
O=C(Nc1ccc(Cl)cc1)Nc1ccc2c(c1)N1CCN=C1S2	22	.	.	.	.	.	36	19
O=C(NN=Cc1ccco1)c1cccnc1	/	.	/	/	/	.	/	/
CCOc1ccc(C=NNc2ccc(S(=O)(=O)Nc3ccccc3C(=O)O)cc2[N+](=O)[O-])cc1OC	.	/	/	.	.	/	/	/
O=C(N/N=C/c1ccc(OCc2ccccc2)cc1)c1ccncc1	.	.	.	.	.	.	/	/
COc1ccc(NC(=O)CC2C(=O)N(c3ccc(OC)cc3)C(=S)N2NC(=O)c2cccc(F)c2)cc1 (centres undefined)	22.4	.	.	.	.	.	.	.
CCOC(=O)N1CCC(NC(=O)c2ccc3c(c2)N=C(C)c2c(C)ccc(C)c2S3)CC1	24	.	/	.	.	.	.	.
COC(=O)[C@]12C[C@H](CC(=O)N3CCCC3)C(=O)N(Cc3ccccc3)C1=C[C@H](C(C)C)O[C@@H]2C1CC1	/	.	/	/	/	.	/	/
OCCCC1CCCN(Cc2cn[nH]c2-c2ccc(F)cc2F)C1 (centres undefined)	22.4	.	.	.	.	.	.	.
N#CC(=C1C=CC(=NO)C(Cl)=C1)c1ccc(Cl)cc1	42	.	/	.	.	.	26	23
COc1ccc(CN2CCn3ncc(C(=O)Nc4ccccc4)c3C2=O)cc1	22.4	.	.	.	.	.	.	.
CCOC(=O)c1ccc(NS(=O)(=O)c2ccc3c(c2)NC(=O)CCS3)cc1	.	.	/	.	.	.	/	/
COc1ccc(CCNC(=O)/C=C/c2ccco2)cc1	.	.	/	.	.	.	/	/
O=C(O)c1cc(-c2ccc(/C=C3/SC(=S)N(Cc4ccccc4)C3=O)o2)ccc1Cl	.	.	.	.	.	.	/	/
CCCN(CCC)CC(O)Cn1cc(/C=C/C(=O)c2ccccc2)c2ccccc21 (centres undefined)	.	.	.	.	.	.	/	/
CC(C)(C)NC(=O)C(c1ccccc1)n1c(=O)c(-c2cc3ccccc3[nH]2)nc2ccccc21 (centres undefined)	43	.	/	.	/	.	40	65
CC(C)(C)C(=O)Cn1ncc(N2CCOCC2)c(Cl)c1=O	.	.	/	.	.	.	/	/
CC1C=CC(C)C(C(=O)c2ccccc2)C1C(=O)c1ccccc1 (centres undefined)	30	.	/	.	.	.	.	.
CCOC(=O)n1c2ccccc2c(=O)n1CCO	.	.	/	.	/	.	/	/
O=C(Nc1ccccc1N1CCCC1)c1ccc([N+](=O)[O-])o1	.	.	/	.	.	.	/	/
Cc1ccc(CC(NC(=O)c2ccccc2)C(=O)NC(CC(C)C)C(=O)O)cc1 (centres undefined)	59	.	.	.	.	.	.	.
Cc1c(C(=O)Nc2ccccc2)c2ccc(C(F)(F)F)cc2n1O	34.2	.	/	.	/	.	28.3	.
CCCc1nc2cc(C)c(Br)c(C)n2c1Cc1ccsc1	.	.	/	.	/	.	/	/
SMILES	NOD2-RIPK2 inh	PRMT1 FP inh	TLR4 MyD88 comp	ABHD5-PLIN5 inh	TLR9-MyD88 inh	rCAG binder	NOD2 RIPK2 conf	BLA counter
O=C(NCc1ccccc1)C(c1ccccc1)n1c(=O)c(-c2cc3ccccc3[nH]2)nc2ccccc21 (centres undefined)	47.8	.	/	.	/	.	43.9	64.9
CCCCCCCCCc1nc2sc3c(c2c(=O)n1NC(=O)c1ccc([N+](=O)[O-])cc1)CC(C)(C)OC3	32	.	.	.	.	.	.	.
O=C(COc1cccc(C(F)(F)F)c1)Nc1cccc(S(=O)(=O)NC2=NCCCCC2)c1	.	.	/	.	.	.	/	/
O=C(NCc1ccccc1)C(C1CC1)n1c(=O)c(-c2cc3ccccc3[nH]2)nc2ccccc21 (centres undefined)	45.2	.	/	.	/	.	42.1	63.9
COc1nccnc1NS(=O)(=O)c1ccc(NC(=O)c2cccc(C)c2)cc1	.	.	.	.	.	.	/	/
COC(=O)CCNC(=O)c1ccc2nc(Cc3ccc(OC)c(OC)c3)oc2c1	21.5	.	/	.	.	.	.	.
CC(C)(C)c1ccc(CC(=O)N2CCC2(C)C(=O)NS(=O)(=O)c2ccccc2)cc1 (centres undefined)	.	.	/	.	/	.	/	/
CCSc1nnc(-c2ccccc2N=Cc2c(C)[nH]n(-c3ccccc3)c2=O)c(=O)[nH]1	.	.	.	.	.	.	/	/
Cc1c(NC(=S)NC(NC(=O)C(C)(C)C)C(Cl)(Cl)Cl)c(=O)n(-c2ccccc2)n1C (centres undefined)	25	.	.	.	.	.	.	.
CCOC(=O)c1c(CN2CCNCC2)nc2ccc(Cl)cc2c1-c1ccccc1	21	.	/	.	.	.	.	.
Cc1c(C(=O)NCC(c2ccco2)N(C)C)oc2c(Cl)cccc12 (centres undefined)	.	.	/	.	.	.	/	/
CCCCCNC(=O)C(c1ccnc2ccccc12)n1c(=O)c(-c2cc3ccccc3[nH]2)nc2ccccc21 (centres undefined)	51.1	.	/	.	/	.	46.3	66.8
CN(Cc1cn(Cc2ccccc2)nn1)S(=O)(=O)c1ccc(F)cc1Br	/	.	/	/	/	.	/	/
CCCCCNC(=O)C(c1ccncc1)n1c(=O)c(-c2cc3ccccc3[nH]2)nc2ccccc21 (centres undefined)	50.1	.	/	.	/	.	50.6	68.7
COc1ccc(CCNC(=O)c2cc3ccccn3n2)c(OC)c1OC	.	.	.	.	.	.	/	/
Nc1ccc(S(=O)(=O)c2ccccc2)nc1	.	.	/	.	.	.	/	/
NC(=O)c1ccc(NC(=O)COC(=O)c2c3c(nc4ccccc24)/C(=C\c2cccs2)CCC3)cc1	.	.	.	.	.	.	/	/
